Compounds with a hit are over-represented: about 12% of the library has one in this group of screens.
G9a inh: G9a (human) methyltransferase inhibition | Q96KQ7 | G9a H3K9 monomethylation, AlphaScreen, 2 h | Potency, µM (doses to about 102 µM), for inactives: top-dose activity, negative = inhibition, most hits filed as inhibitors | hit rate 8.8% among 350,000 | AID 504332; further: on the % scale 0 is the no-effect control and ±100 the full control effect; nearly all actives have a fitted effect of over 75% in size
Target sequence (Q96KQ7 913-1193 limits assumed): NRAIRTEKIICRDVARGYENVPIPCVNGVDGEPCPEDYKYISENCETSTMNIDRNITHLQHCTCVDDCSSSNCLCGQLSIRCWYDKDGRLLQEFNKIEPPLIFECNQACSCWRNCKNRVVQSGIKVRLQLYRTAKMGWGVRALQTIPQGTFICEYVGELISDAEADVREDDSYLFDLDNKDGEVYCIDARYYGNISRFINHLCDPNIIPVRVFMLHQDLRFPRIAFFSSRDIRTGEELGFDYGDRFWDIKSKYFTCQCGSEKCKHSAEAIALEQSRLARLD
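Using a bead-based AlphaScreen, monomethylated H3K9 product from 2 h room-temperature reactions (G9a 20 nM, peptide 500 nM, SAM 20 uM) was detected with 0.5 ug/mL rabbit anti-H3K9me1 antibody.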
JMJD2A Tudor: inhibitors of human JMJD2A Tudor domain | hit rate 4.4% among 390,000 | AlphaScreen JMJD2A-Tudor / H3K4me3 peptide binding | O75164 | Potency, µM (highest dose often 114 µM), for the others: top-dose activity change, negative = inhibition, hits mostly inhibitors; further: on the % scale 0 is the no-effect control and ±100 the full control effect; nearly all actives have a fitted effect of over 50% in size
Sfp inh: inhibitors of Bacillus subtilis Sfp phosphopantetheinyl transferase; AID 1490; Potency, µM, without a hit: largest response in the series, negative = inhibition, most hits filed as inhibitors; hit rate 3.5% among 310,000; Q9F4F7; Biochemical Sfp PPTase activity, qHTS;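 further: the enzyme is Sfp with the accession as filed and its product quenches rhodamine fluorescence; 0% = enzyme reaction without inhibitor and -100% = no enzyme wells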
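Buffer: 50 mM Hepes-Na pH 7.6, 10 mM MgCl2, 0.01% Nonidet P-40, 0.01% BSA. Enzyme 15 nM, pre-exposed to compound 15 min; substrates then added and fluorescence change tracked over 30 min.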
BAZ2B inh: blocks human BAZ2B. hit rate 4.4% among 360,000. AID 504333. Potency, µM (top dose mostly 114 µM), for inactives: at the top dose activity change, negative = inhibition, usual class: inhibitors. AlphaScreen BAZ2B-H3K14Ac peptide displacement. Q9UIF8; further: on the % scale 0 is the no-effect control and ±100 the full control effect; nearly all actives have a fitted effect of over 60% in size
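Multi-concentration screen (max 110 uM) measuring displacement of acetylated histone H3 peptide from BAZ2B by AlphaScreen, using 50 nM protein, 50 nM peptide and 10 ug/mL streptavidin donor plus Ni-chelate acceptor beads.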
HP1b binding inh: HP1-beta chromodomain-methylated histone interaction inhibition; hit rate 0.56% among 390,000; AlphaScreen HP1-beta / biotin-H3K9me3 peptide binding; AID 540317; Potency, µM (titrated, usually from 114 µM), for inactives: at the highest dose activity change, negative = inhibition, usual class: inhibitors; further: nearly all actives have a fitted effect of over 70% in size
Target sequence (P83916 whole entry, looked up): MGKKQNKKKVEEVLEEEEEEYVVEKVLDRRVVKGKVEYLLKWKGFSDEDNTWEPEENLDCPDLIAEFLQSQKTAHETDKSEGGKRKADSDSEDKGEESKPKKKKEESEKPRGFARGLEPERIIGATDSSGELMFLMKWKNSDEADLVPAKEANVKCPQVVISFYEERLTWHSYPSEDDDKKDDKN
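HP1-beta protein (50 nM final) preincubated 30 min at room temperature with biotinylated H3(1-18)K9me3 peptide (50 nM) in PBS pH 7.4, 0.01% Tween-20, then compound added for 30 min. AlphaScreen streptavidin donor/nickel chelate acceptor beads (10 ug/mL final), 30 min dark, luminescence read.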
L3MBTL1 inh: L3MBTL1 (human) inhibition; Q9Y468; Potency, µM (highest dose often 57.1 µM), for the others: top-dose activity, negative = inhibition, hits mostly inhibitors; hit rate 0.66% among 230,000; AlphaScreen L3MBTL1–H3K9me1 peptide binding; AID 485360; further: on the % scale 0 is the no-effect control and ±100 the full control effect; nearly all actives have a fitted effect of over 60% in size
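Read-out is AlphaScreen signal from streptavidin donor and nickel chelate acceptor beads (10 ug/mL final each) bridging L3MBTL1 (50 nM) and biotinylated K9-monomethylated H3(1-15) peptide (75 nM), after 30 min compound exposure at room temperature.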
* hit, by the source's call; ? = inconclusive; nt = no result given; [ ] = dose if it differs, or a comment. The call rests on the fitted dose curve; in most records, active means well fitted curve in the direction sought with a large enough effect; inconclusive means small, poorly fitted or top-dose-only effect, or another doubt; inactive means no such curve, though single readings can be large; an effect the other way counts as inactive or inconclusive. Potency means the concentration at half of the fitted maximal effect.

SMILES | G9a inh | JMJD2A Tudor | Sfp inh | BAZ2B inh | HP1b binding inh | L3MBTL1 inh
O=C(O)c1ccc(-c2ccc(/C=c3/sc4nc5ccccc5n4c3=O)o2)cc1Cl | 5.01µM* | 20µM* | 50.1µM* | 39.8µM* | 17.8µM* | nt
Cc1cccc(N(CC(=O)NCCc2ccccc2)S(=O)(=O)c2ccccc2)c1C | -4.7%[59 µM] | -4.2% | nt | -0.6% | 51.5% | nt
Cc1cc(=O)[nH]c(/N=C(\N)Nc2ccc(SC(F)F)cc2)n1 | -38.0% | -17.1% | -1.7% | -1.3% | 27.5% | ?
Cc1nc(NS(=O)(=O)c2cccs2)c2c3c(sc2n1)CCC3 | 79.4µM* | -5.3%[57.1 µM] | -5.3% | ? | 56.0% | 4.8%
COc1ccc(Br)cc1/C=N/n1c(-c2ccccc2)n[nH]c1=S | 3.55µM* | ? | 11.0% | -34.9% | 30.5% | -4.3%
O=C(O)C1C2C=CC(O2)C1C(=O)Nc1ccc(S(=O)(=O)N2CCc3ccccc32)cc1 (stereo not drawn) | 11.2µM* | -35.0% | -19.0% | -6.0% | 3.2% | ?
COc1ccc(C2CC(=O)C(CS(=O)(=O)c3ccccc3)C(=O)C2)cc1 (stereo not drawn) | 45.1% | -3.8%[11.4 µM] | -11.7% | 14.5% | -9.5% | nt
CCOC(=O)c1ccc(NC(=O)COC)cc1 | -1.1%[12.7 µM] | 0.0% | 10.2% | 0.1% | 28.4% | 5.0%[11.4 µM]
Cn1c(=O)c2c(ncn2CC(=O)OCCCC(=O)c2ccc(Br)cc2)n(C)c1=O | nt | -9.7% | nt | nt | -0.7% | 2.5%
O=C(OCCN(C1=NS(=O)(=O)c2ccccc21)c1ccccc1Cl)c1ccc(Cl)cc1 | -12.2%[59 µM] | -3.9% | 20.0% | ? | 21.6% | nt
C/C(=N\NC(=S)NC1CCCCC1)c1cccs1 | ? | ? | 7.6% | 50.1µM* | ? | -24.2%[11.4 µM]
Cc1nnsc1S(=O)c1ccc(Cl)cc1 (stereo not drawn) | 22.1% | -9.1% | 12.2% | -3.9% | 33.0% | nt
CCCCCCSc1ccc([C@H]2N[C@@](C)(C(=O)OC)[C@H]3C(=O)N(C)C(=O)[C@@H]23)cc1 | 20.7%[2.33 µM] | -29.5% | nt | -6.6% | 45.3% | -0.3%
O=C(Cc1cccc(C(F)(F)F)c1)Nc1cc(S(=O)(=O)N2CCOCC2)ccc1N1CCCC1 | 14.4%[2.33 µM] | -18.0% | nt | -7.7% | 39.0% | -5.8%
CN(C)C(=O)CSc1ccc(S(=O)(=O)N2CCCC2)cn1 | 56.2µM* | -2.8% | nt | -3.2% | 26.0% | -0.6%
Cc1cc(C(=O)N/N=C/c2c(C)[nH]n(-c3ccccc3)c2=O)n[nH]1 | -7.0% | 50.1µM* | 20.9% | 28.2µM* | 35.8% | nt
CCc1ccc(OCC(=O)N/N=C2\CC(=O)c3ccccc32)cc1 | 12.6µM* | nt | -4.0% | -28.7% | nt | nt
Cn1c(=O)[nH]c(=O)c2c1nc(SCC(O)CCl)n2Cc1ccccc1 (stereo not drawn) | nt | -12.9% | 39.8µM* | 7.5% | -0.8% | 5.4%
CCCCc1cc(=O)oc2c(C)c(OCC(=O)NCC3CCC(C(=O)O)CC3)ccc12 (stereo not drawn) | 79.4µM* | -13.6% | 9.4% | -14.8%[57.1 µM] | 16.5% | 0.7%
Cc1ccc(/C=N/Nc2nncc(-c3ccccc3)n2)o1 | 9.2% | -4.8% | -8.9% | -22.1% | 55.0% | -4.8%
COc1ccc([C@H]2CC(=O)C=C(c3cccc(C(C)C)c3)C2)cc1 | 0.6%[0.501 µM] | 26.8% | nt | 4.9% | 121.8% | 21.2%
CCCC(=O)N(c1ccc2oc(-c3ccccc3)c(C(=O)OCC)c2c1)S(=O)(=O)c1ccc(C)cc1 | -16.9%[59 µM] | -25.5% | nt | -1.1% | 65.8% | nt
c1cn2c(NC3CCCCC3)c(-c3ccc(SC4CCCCC4)cc3)nc2cn1 | 12.0%[2.33 µM] | -11.9% | nt | -27.9% | 71.8% | 13.2%
CC(C)Oc1ccc(C(=O)Nc2ccccc2N2CCCC2)cc1 | 44.7µM* | -4.6%[11.4 µM] | 3.2% | ? | ? | nt
CCN(CC)Cc1oc(-c2ccccc2)cc1C(=O)O | nt | 56.2µM* | -17.6% | -5.7% | -7.6% | -3.2%
Cc1ccc(OCC(=O)NN=C2c3ccccc3-c3ccccc32)cc1 | 10.2%[59 µM] | ? | -4.2% | -1.1% | -9.3% | -0.6%
OCCN(CCO)Cc1ccc(Br)cc1 | 20µM* | 20µM* | -1.2% | 50.1µM* | -35.0% | nt
C=CCn1c(Cc2cccs2)nnc1SCC(=O)c1ccc(F)cc1 | 39.8µM* | 56.2µM* | 2.2% | 7.1% | 55.4% | 0.7%

Source: PubChem (National Center for Advancing Translational Sciences (NCATS))
